# In PubChem BioAssay:
# The source made the active and inactive calls. Unless noted, the rule behind the calls is not given here.
# Tests used:
# [1] = tested on: Wnt5a (protein binding on small-molecule microarray); assay: small molecules binding Wnt5a protein – biophysical, small-molecule microarray, 635/667 nm fluorescence, primary screen (AID 1142); conditions: 635 nm fluorescence, higher = more signal;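 note: fluorescence read at 667 nm with signal to noise per printed feature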
# [2] = ATP-based viability of Huh7 replicon cells – cell-based, CellTiter-Glo luminescence, basal, 48 h, cytotoxicity control for HCV replication inhibitor project, primary screen (AID 1143); conditions: higher = more signal, called active from +8 up or from −8 down;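 note: Huh7 hepatoma cells carrying a hepatitis C replication reporter with no stimulus; test concentration not given here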
# [3] = Pseudomonas biofilm growth suppression – PAO1 strain, BacTiter-Glo luminescence, LB-PBS, primary screen (AID 1144); conditions: P. aeruginosa PAO1 biofilm, 12 h, higher = more signal
# [4] = basal CRE-LacZ reporter activity in PC12 – cell-based, unstimulated, primary screen (AID 1145); conditions: no forskolin, luminescence, 4.5 h, higher = more signal, called active from +8 up or from −8 down
# [5] = forskolin-driven CRE-LacZ activity in PC12 – cell-based, CRE-LacZ reporter, forskolin-stimulated, primary screen (AID 1146); conditions: luminescence, 4.5 h, higher = more signal, called active from +8 up or from −8 down;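 note: PC12 cells with 6xCRE LacZ reporter stimulated by forskolin 10 µM; beta-galactosidase reporter signal reflecting CREB driven transcription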
# [6] = target: Streptavidin (Streptomyces avidinii) (UniProt P22629); assay: compounds binding control protein streptavidin – biophysical, small-molecule microarray, 635/667 nm fluorescence, artefact control for SMM compound annotation, primary screen (AID 1147); conditions: higher = more signal;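 note: signal reflects streptavidin binding to arrayed compounds as a control protein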
# Streptavidin (Streptomyces avidinii), sequence (P22629 whole entry, looked up): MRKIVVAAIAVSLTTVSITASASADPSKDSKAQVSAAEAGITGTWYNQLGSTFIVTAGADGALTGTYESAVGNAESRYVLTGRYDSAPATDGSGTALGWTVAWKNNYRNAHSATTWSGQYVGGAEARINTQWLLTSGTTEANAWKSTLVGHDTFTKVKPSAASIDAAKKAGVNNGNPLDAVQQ
# [7] = probe aInhba binding on compound microarray – biochemical, small-molecule microarray, 635/667 nm fluorescence, primary screen (AID 1148); conditions: higher = more signal;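 note: score merges 667nm spot fluorescence with signal-to-noise for antibody binding to printed compounds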
# [8] = target: Torsin-1A (Homo sapiens) (UniProt O14656); assay: TOR1A wild-type binding on microarray – cell lysate, small-molecule microarray, lysate, 635/667 nm, primary screen (AID 1149); conditions: COS7 hTOR1A-WT lysate, 635 nm fluorescence, higher = more signal
# Torsin-1A (Homo sapiens), sequence (O14656 whole entry, looked up): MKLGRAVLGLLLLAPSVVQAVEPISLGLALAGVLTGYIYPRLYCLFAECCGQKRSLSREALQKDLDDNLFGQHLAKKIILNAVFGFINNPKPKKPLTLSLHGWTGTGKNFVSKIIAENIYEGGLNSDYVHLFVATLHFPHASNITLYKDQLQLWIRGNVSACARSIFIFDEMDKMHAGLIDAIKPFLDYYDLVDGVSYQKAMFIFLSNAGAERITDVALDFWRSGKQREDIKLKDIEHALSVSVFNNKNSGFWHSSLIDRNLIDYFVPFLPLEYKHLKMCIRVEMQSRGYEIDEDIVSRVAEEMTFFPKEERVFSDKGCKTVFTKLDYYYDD
# [9] = target: Torsin-1A (Homo sapiens) (UniProt O14656); assay: torsin A mutant lysate binding on microarrays – cell lysate, small-molecule microarray, COS7 lysate, 635/667 nm fluorescence, primary screen (AID 1150); conditions: COS7 hTOR1A mutant lysate, 635 nm fluorescence, higher = more signal;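 note: score pools 667 nm emission and signal to noise measuring lysate protein binding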
# [10] = tested on: Sonic hedgehog protein (Shh); assay: Sonic hedgehog microarray binding compounds – biochemical, small-molecule microarray, 635/667 nm fluorescence, primary screen (AID 1151); conditions: 635 nm fluorescence, higher = more signal;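 note: Shh protein binding to compounds spotted on small-molecule microarray slides; score combines spot fluorescence intensity with signal-to-noise across triplicate slides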
# [11] = optical density shifts of acrAB sulA E. coli – strain DRC41, OD650, 48 h, E. coli filamentation inducer project, primary screen (AID 1152); conditions: higher = more signal, called active from +8 up or from −8 down;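 note: E. coli MC1000 strain DRC41 lacking acrAB efflux pump and sulA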
# [12] = probe aLefty1 binding on compound microarray – biochemical, small-molecule microarray, 635/667 nm fluorescence, primary screen (AID 1153); conditions: higher = more signal;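 note: score merges spot fluorescence with signal-to-noise ratio from the scanned slide images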
# [13] = plasmodial surface anion channel blockers, osmotic lysis – cell-based, P. falciparum Indochina, OD700, 1 h, primary screen (AID 1154); conditions: P. falciparum Indochina infected RBC osmotic lysis, higher = more signal, called active from +8 up or from −8 down
# [14] = plasmodial surface anion channel blockers, osmotic lysis – cell-based, P. falciparum Indochina, OD700, 2 h, primary screen (AID 1155);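 note: lysis reports solute entry through the parasite surface anion channel PSAC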; conditions: P. falciparum Indochina infected erythrocytes, higher = more signal, called active from +8 up or from −8 down
# [15] = changes in parasitized red cell lysis, either direction – P. falciparum Indochina, OD700, 3 h, PSAC antagonist project, primary screen (AID 1156); conditions: P. falciparum-infected erythrocytes, osmotic lysis, higher = more signal, called active from +8 up or from −8 down
# [16] = plasmodial surface anion channel blockers, osmotic lysis – cell-based, P. falciparum Indochina, OD700, 18 h, primary screen (AID 1157); conditions: P. falciparum Indochina infected erythrocytes, osmotic lysis OD700, 18 h; higher = more signal, called active from +8 up or from −8 down
# [17] = S6 kinase pathway phospho-S6 level changes – cell-based, A549, cytoblot, luminescence, serum-stimulated, primary screen (AID 1158); conditions: 5 h, higher = more signal;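 note: serum-stimulated A549 lung adenocarcinoma cells; signal is phosphorylated S6 detected by cytoblot immunostaining with HRP secondary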
# [18] = target: NADPH oxidase 2 (Homo sapiens) (UniProt P04839); assay: compounds shifting NOX2 Amplex Red fluorescence – cell-based, HEK293-NOX2, PMA-stimulated, NOX inhibitor project, primary screen (AID 1159); conditions: 45 min, higher = more signal, called active from +8 up or from −8 down; note: test concentration not given here
# NADPH oxidase 2 (Homo sapiens), sequence (P04839 whole entry, looked up): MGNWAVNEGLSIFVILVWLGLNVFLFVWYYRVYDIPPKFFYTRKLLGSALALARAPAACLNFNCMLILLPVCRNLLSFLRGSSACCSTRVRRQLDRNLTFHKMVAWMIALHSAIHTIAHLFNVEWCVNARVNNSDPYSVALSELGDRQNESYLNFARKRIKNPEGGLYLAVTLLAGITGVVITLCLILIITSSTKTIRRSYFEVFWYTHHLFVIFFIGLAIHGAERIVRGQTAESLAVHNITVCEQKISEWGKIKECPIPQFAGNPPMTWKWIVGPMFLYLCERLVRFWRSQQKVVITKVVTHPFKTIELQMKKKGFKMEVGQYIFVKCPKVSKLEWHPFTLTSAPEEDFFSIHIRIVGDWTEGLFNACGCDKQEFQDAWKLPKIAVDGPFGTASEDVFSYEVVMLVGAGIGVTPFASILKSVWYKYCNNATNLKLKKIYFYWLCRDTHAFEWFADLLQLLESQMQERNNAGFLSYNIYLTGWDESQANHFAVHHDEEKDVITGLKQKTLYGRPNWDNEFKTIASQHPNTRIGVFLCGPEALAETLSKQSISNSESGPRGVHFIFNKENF
# [19] = target: NADPH oxidase 4 (Homo sapiens) (UniProt Q9NPH5); assay: compounds shifting NOX4 Amplex Red fluorescence – cell-based, HEK293-NOX4, tetracycline-induced, NOX inhibitor project, primary screen (AID 1160); conditions: HEK293-NOX4, Amplex Red H2O2 fluorescence, 45 min; higher = more signal, called active from +8 up or from −8 down
# NADPH oxidase 4 (Homo sapiens), sequence (Q9NPH5 whole entry, looked up): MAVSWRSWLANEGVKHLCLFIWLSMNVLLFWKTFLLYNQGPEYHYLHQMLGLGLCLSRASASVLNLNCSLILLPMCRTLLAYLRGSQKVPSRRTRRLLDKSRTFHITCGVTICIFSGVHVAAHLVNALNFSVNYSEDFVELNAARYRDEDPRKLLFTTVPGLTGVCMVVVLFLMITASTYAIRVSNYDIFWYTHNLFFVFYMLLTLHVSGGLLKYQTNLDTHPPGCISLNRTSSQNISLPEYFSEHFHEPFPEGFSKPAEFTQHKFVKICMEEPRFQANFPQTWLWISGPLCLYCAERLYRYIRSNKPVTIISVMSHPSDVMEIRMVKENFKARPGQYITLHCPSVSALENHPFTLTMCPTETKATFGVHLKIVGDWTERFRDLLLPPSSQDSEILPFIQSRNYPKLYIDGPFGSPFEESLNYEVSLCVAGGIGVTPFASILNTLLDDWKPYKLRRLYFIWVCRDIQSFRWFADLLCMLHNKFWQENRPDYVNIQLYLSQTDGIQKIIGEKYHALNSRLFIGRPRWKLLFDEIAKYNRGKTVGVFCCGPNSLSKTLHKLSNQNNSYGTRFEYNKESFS
# [20] = target: NADPH oxidase 5 (Homo sapiens) (UniProt Q96PH1); assay: compounds shifting NOX5 Amplex Red fluorescence – cell-based, HEK293-NOX5, NOX inhibitor project, primary screen (AID 1161); conditions: HEK293-NOX5, ionomycin, 45 min, higher = more signal
# NADPH oxidase 5 (Homo sapiens), sequence (Q96PH1 whole entry, looked up): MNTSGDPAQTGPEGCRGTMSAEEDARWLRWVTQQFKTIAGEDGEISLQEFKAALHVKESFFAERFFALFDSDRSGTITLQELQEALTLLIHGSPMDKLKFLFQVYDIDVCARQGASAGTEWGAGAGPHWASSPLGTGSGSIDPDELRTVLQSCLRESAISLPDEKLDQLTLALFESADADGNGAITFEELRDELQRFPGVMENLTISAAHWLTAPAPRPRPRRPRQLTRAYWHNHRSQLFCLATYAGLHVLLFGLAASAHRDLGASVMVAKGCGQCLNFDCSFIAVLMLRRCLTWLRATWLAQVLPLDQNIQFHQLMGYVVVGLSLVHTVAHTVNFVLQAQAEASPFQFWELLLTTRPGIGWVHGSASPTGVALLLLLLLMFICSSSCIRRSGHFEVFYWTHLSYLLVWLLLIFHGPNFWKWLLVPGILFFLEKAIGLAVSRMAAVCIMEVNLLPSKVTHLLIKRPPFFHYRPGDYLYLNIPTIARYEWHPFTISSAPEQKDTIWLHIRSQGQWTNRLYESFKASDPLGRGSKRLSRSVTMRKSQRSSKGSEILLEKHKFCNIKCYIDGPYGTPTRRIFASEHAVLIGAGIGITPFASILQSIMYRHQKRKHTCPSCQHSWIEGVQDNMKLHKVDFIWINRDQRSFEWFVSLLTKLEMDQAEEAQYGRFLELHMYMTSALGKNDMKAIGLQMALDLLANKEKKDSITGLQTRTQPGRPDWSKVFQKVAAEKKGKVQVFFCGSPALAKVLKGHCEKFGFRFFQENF
SMILES,composite z-score [1],z-score [2],z-score [3],z-score [4],z-score [5],composite z-score [6],composite z-score [7],composite z-score [8],composite z-score [9],composite z-score [10],z-score [11],composite z-score [12],z-score [13],z-score [14],z-score [15],z-score [16],z-score [17],z-score [18],z-score [19],z-score [20]
C=CCNC(=O)[C@H]1[C@@H]2C(=O)O[C@@H](c3ccccc3)[C@@H](c3ccccc3)N2[C@@H](c2ccc(O)cc2)[C@]12C(=O)N(C(=O)OCCOC)c1ccc(C#CC3=CCCCC3)cc12,0.411,-3.95 (inactive),0.101 (inactive),-0.878 (inactive),-0.633 (inactive),0.841,0.935,0.757,1.14,1.45,-0.383 (inactive),1.81,1.65 (inactive),0.929 (inactive),0.0207 (inactive),0.506 (inactive),-0.25,1.96 (inactive),-0.149 (inactive),1.47
CCOC(=O)CCN1C(=O)[C@H]2[C@H]3[C@H](O)C=CC(=O)[C@@H]3CC[C@H]2C1=O,-0.244,0.507 (inactive),-0.281 (inactive),-0.115 (inactive),-0.297 (inactive),0.225,0.0104,0.327,-0.364,0.425,-0.221 (inactive),0.0479,-0.0882 (inactive),0.501 (inactive),-0.233 (inactive),0.352 (inactive),0.146,1.22 (inactive),0.463 (inactive),-0.244
COc1ccc([Si](C)(C)[C@H]2[C@H](CC(=O)N3CCC[C@H]3CO)O[C@@]3(C(=O)N(Cc4cccc(N5C(=O)COc6ccccc65)c4)c4ccccc43)[C@@H]2C)cc1,0.156,-2.16 (inactive),-0.201 (inactive),7.18 (inactive),-1.22 (inactive),0.0527,-0.157,0.419,0.889,1.92,1.62 (inactive),0.169,6.56 (inactive),0.0867 (inactive),-0.749 (inactive),-0.701 (inactive),1.03,1.1 (inactive),1.21 (inactive),2.99
COCCOC(=O)N1C(=O)[C@@]2(c3cc(C#Cc4ccc(OC)cc4)ccc31)[C@H](c1ccc(O)cc1)N1[C@H](c3ccccc3)[C@H](c3ccccc3)OC(=O)[C@H]1[C@@H]2C(N)=O,0.586,-2.75 (inactive),-0.97 (inactive),-0.752 (inactive),-0.94 (inactive),0.417,-0.0947,0.187,0.825,1.44,0.0372 (inactive),-0.303,6.02 (inactive),1.5 (inactive),-0.407 (inactive),0.954 (inactive),-0.0604,0.782 (inactive),0.689 (inactive),0.305
O=C1[C@H]2[C@H]3[C@H](O)[C@H](O)CC(=NO[C@@H]4O[C@H](CO)[C@@H](O)[C@H](O)[C@H]4O)[C@@H]3CC[C@H]2C(=O)N1Cc1ccc2c(c1)OCO2,0.163,0.548 (inactive),0.572 (inactive),0.245 (inactive),0.366 (inactive),0.335,-0.0506,0.35,0.254,0.666,-0.161 (inactive),-0.0016,5.54 (inactive),0.373 (inactive),1.3 (inactive),0.404 (inactive),0.117,-0.486 (inactive),0.295 (inactive),-0.163
COC(=O)c1c(CC[C@@H](CO)NC(=O)N[C@H](Cc2ccccc2)Cn2cc(-c3ccccc3N)nn2)oc(C(C)=O)c1C(=O)OC,-0.0029,-0.145 (inactive),0.41 (inactive),3.84 (inactive),-0.687 (inactive),2.14,0.449,0.481,0.794,0.352,0.144 (inactive),0.5,29.7 (active),15.5 (active),0.845 (inactive),1.73 (inactive),0.211,-2.69 (inactive),0.681 (inactive),1.74
CC(CCN1CCCCc2nc(C)c(C)cc21)=NOC(C)CN1CCCCc2nc(C)c(C)cc21 (stereo not given),0.183,-2.16 (inactive),0.483 (inactive),0.187 (inactive),0.907 (inactive),1.1,0.0528,2.88,2.32,1.69,-2.08 (inactive),0.235,1.38 (inactive),0.329 (inactive),0.964 (inactive),0.587 (inactive),-0.839,-1.47 (inactive),-3.07 (inactive),-1.31
CC(C)[C@@H](OCc1ccccc1)[C@H](C)C=NO[C@H](C)c1cn([C@H](CO)Cc2ccccc2)nn1,0.231,-1.28 (inactive),0.403 (inactive),0.987 (inactive),-0.437 (inactive),0.808,-0.126,0.353,1.15,0.29,-0.489 (inactive),-0.448,-0.146 (inactive),-1.75 (inactive),-0.525 (inactive),-2.28 (inactive),1.99,-2.23 (inactive),-0.147 (inactive),-1.41
C[C@H]1CC[C@@H](C(=O)O)N[C@@H]1c1ccc(C#CCN(C)C)cc1,0.163,0.141 (inactive),-0.0379 (inactive),1.83 (inactive),-1.12 (inactive),0.85,-0.273,0.363,0.323,0.427,0.883 (inactive),-0.231,0.167 (inactive),-0.219 (inactive),0.274 (inactive),-0.0947 (inactive),0.112,0.903 (inactive),-0.00118 (inactive),0.0715
